The source made the active and inactive calls. Rule for the calls: active = hit-call score of the fitted dose curve at least 0.9, where 1 is the maximum; inactive = score below 0.9.

From PubChem BioAssay (EPA / NIEHS) come the findings set out here.

A short description of assay [1]: ATG_GLI_CIS: Attagene CIS-FACTORIAL HepG2 Assay for human Zinc Finger Protein GLI1 (AID 2282945). The note with it: HepG2, Attagene cis-factorial reporter mRNA, GLI element; actives raise or lower the signal. The essentials: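 Bidirectional curve fits relative to DMSO, using reporter mRNA levels from RT-PCR plus capillary electrophoresis. Cells were HepG2 transiently carrying cis-regulated reporter constructs, harvested 24 h after dosing.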

For assay [2], the target named is Bile acid receptor (Homo sapiens) (UniProt Q96RI1). The experiment in a line: ATG_IR1_CIS: Attagene CIS-FACTORIAL HepG2 Assay for human Nuclear Receptor Subfamily 1 Group H Member 4 (NR1H4), IR1 submotif (AID 2282946). Particulars: IR1 reporter transcription, actives raise or lower the signal. In a few lines:
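Cells (human HepG2) carry transiently transfected cis-promoter reporter transcription units. Compounds are incubated 24 h, total RNA is reverse-transcribed and amplified, and labelled fragments are resolved by capillary electrophoresis. Curves use DMSO as baseline.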

The nature of assay [3]: ATG_GRE_CIS: Attagene CIS-FACTORIAL HepG2 Assay for human Glucocorticoid Response Elements (GRE) (AID 2282947). Particulars: HepG2 GRE cis-reporter, Attagene multiplex mRNA; actives raise or lower the signal. The essentials:
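Transient MRTU transfection of human HepG2 liver cells; cis-regulated reporters report endogenous factors. 24 h dosing → RNA isolation → RT-PCR → 6-FAM primer extension → HpaI cut → CE fragment analysis. Bidirectional fit, DMSO negative control.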

Assay [4] can be described thus: ATG_ISRE_CIS: Attagene CIS-FACTORIAL HepG2 Assay for human Interferon Regulatory Factor 1 (IRF1) binding to an Interferon-Stimulated Response Element (ISRE) (AID 2282948). Particulars: HepG2 ISRE cis-reporter (Attagene), mRNA transcription readout; actives raise or lower the signal. In a few lines:
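Cell-based cis-reporter assay; HepG2; 24 h exposure; reporter mRNA by RT-PCR plus capillary electrophoresis fluorescence; activity in either direction scored relative to DMSO.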

The nature of assay [5]: ATG_M_32_CIS: Attagene CIS-FACTORIAL HepG2 Assay for M32 Transcription Factor (Internal Marker) (AID 2282949).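 Note: background control marker of the multiplexed CIS panel rather than a real target.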 Particulars: HepG2 Attagene cis-factorial M32 reporter, mRNA; actives raise or lower the signal. In a few lines:
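Fluorescent capillary electrophoresis peaks of HpaI-digested, FAM-labelled RT-PCR reporter products give the signal. Source: transiently transfected human liver HepG2 cells, 24 h after chemical dosing; bidirectional fitting against DMSO.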

The nature of assay [6]: ATG_M_06_CIS: Attagene CIS-FACTORIAL HepG2 Assay for M06 Transcription Factor (Internal Marker) (AID 2282950). The note with it: HepG2 Attagene CIS-FACTORIAL M06 internal marker reporter; actives raise or lower the signal. In a few lines:
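Fluorescence-labelled RT-PCR products from cis-promoter reporter units, cut with HpaI and resolved by capillary electrophoresis, give the signal. Cells are human HepG2, dosed for 24 h. Serves as background control, fitted relative to DMSO.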

The target in assay [7] is Hypoxia-inducible factor 1-alpha (Homo sapiens) (UniProt Q16665). The experiment in a line: ATG_HIF1a_CIS: Attagene CIS-FACTORIAL HepG2 Assay for human Hypoxia Inducible Factor 1 (HIF1A) (AID 2282951). Particulars: HepG2 Attagene cis-factorial HIF1a reporter transcription; actives raise or lower the signal. In a few lines:
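In this multiplexed cell assay, HepG2 cells bearing transfected cis reporters are dosed for 24 h and reporter mRNA is read by RT-PCR plus capillary electrophoresis; signal increases and decreases are both scored against DMSO.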

The target in assay [8] is Hepatocyte nuclear factor 6 (Homo sapiens) (UniProt Q9UBC0). The assay can be described thus: ATG_HNF6_CIS: Attagene CIS-FACTORIAL HepG2 Assay for human Hepatocyte Nuclear Factor 6 (HNF6) (AID 2282952). Particulars: HepG2 Attagene cis-factorial HNF6 reporter transcription; actives raise or lower the signal. The essentials:
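Cells are HepG2 carrying transiently transfected cis-promoter reporter units. Treatment lasts 24 h, after which reporter transcripts are reverse-transcribed, amplified, FAM-labelled and sized by capillary electrophoresis. DMSO serves as baseline.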

For assay [9], the target named is Heat shock factor protein 1 (Homo sapiens) (UniProt Q00613). The experiment in a line: ATG_HSE_CIS: Attagene CIS-FACTORIAL HepG2 Assay for human Heat Shock Transcription Factor 1 (HSE) (AID 2282953). The note with it: HepG2 HSE cis-reporter, Attagene RNA transcription; actives raise or lower the signal. In a few lines:
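After a 24 h incubation with test chemical, transfected HepG2 cells were harvested for RNA; reporter transcripts were measured by RT-PCR and capillary electrophoresis. Values reflect gain or loss of signal relative to DMSO.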

Assay [10] is described as follows: ATG_MRE_CIS: Attagene CIS-FACTORIAL HepG2 Assay for human Metal Responsive Element (MRE) (AID 2282954). Particulars: HepG2 MRE cis-reporter transcription, Attagene multiplex; actives raise or lower the signal. In a few lines:
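Transient MRTU transfection of HepG2 (FuGene 6); 24 h dosing; total RNA → oligo(dT) RT, PCR, 6-FAM primer extension, HpaI cut, CE. Bidirectional fit vs DMSO.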

In assay [11] the target is Paired box protein Pax-6 (Homo sapiens) (UniProt P26367). The assay can be described thus: ATG_Pax6_CIS: Attagene CIS-FACTORIAL HepG2 Assay for human Paired Box 6 (PAX6) (AID 2282956). Particulars: HepG2 CIS-FACTORIAL PAX6 reporter transcription, RNA readout; actives raise or lower the signal. In a few lines: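 Multiplexed cis-reporter HepG2 system; 24 h treatment; reporter mRNA read by RT-PCR/CE fluorescence; bidirectional fit vs DMSO.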
Sequence of Paired box protein Pax-6 (Homo sapiens) (P26367 whole entry, looked up): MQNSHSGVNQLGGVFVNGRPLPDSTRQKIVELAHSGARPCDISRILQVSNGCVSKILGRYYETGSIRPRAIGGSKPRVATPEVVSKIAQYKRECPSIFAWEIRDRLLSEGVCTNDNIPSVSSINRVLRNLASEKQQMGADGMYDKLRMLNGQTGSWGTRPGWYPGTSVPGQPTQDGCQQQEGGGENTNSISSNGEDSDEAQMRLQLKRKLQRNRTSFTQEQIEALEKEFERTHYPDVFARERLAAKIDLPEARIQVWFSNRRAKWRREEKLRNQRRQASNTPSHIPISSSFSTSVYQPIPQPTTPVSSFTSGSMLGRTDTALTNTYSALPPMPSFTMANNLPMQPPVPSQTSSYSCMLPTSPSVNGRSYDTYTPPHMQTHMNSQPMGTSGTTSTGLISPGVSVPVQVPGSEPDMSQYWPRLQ

The nature of assay [12]: ATG_PXRE_CIS: Attagene CIS-FACTORIAL HepG2 Assay for human Pregnane X Receptor Element (PXRE) (AID 2282957). The note with it: HepG2 Attagene CIS-FACTORIAL PXRE reporter, mRNA; actives raise or lower the signal. The essentials:
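Multiplexed cis-reporter assay in transiently transfected human HepG2 cells; 24 h chemical exposure. Reporter transcripts quantified by RT-PCR with fluorescent labeling and capillary electrophoresis.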

Assay [13] is described as follows: ATG_PPRE_CIS: Attagene CIS-FACTORIAL HepG2 Assay for human Peroxisome Proliferator-activated Response Element (PPRE) (AID 2282958). The note with it: HepG2 PPRE cis-element reporter, Attagene transcription factor profiling; actives raise or lower the signal. In a few lines: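 Multiplexed reporter transcription units under cis-regulatory promoters were transfected into HepG2 cells to capture endogenous factor activity. A 24 h incubation preceded RNA isolation and fluorescent RT-PCR fragment analysis.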

Assay [14] is described as follows: ATG_RORE_CIS: Attagene CIS-FACTORIAL HepG2 Assay for human RAR-related Orphan Receptor Element (RORE) (AID 2282959). The note with it: HepG2 Attagene cis-factorial RORE reporter, mRNA; actives raise or lower the signal. In a few lines:
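Fluorescence intensity of reporter-specific cDNA fragments, separated by capillary electrophoresis, gives the signal. Source: HepG2 liver cells transiently transfected with cis-element reporters and exposed 24 h; DMSO-normalized bidirectional fit.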

The nature of assay [15]: ATG_Sox_CIS: Attagene CIS-FACTORIAL HepG2 Assay for human SRY-box transcription factor (SOX) (AID 2282960). The note with it: HepG2 Attagene cis-factorial SOX reporter, mRNA; actives raise or lower the signal. In a few lines:
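After 24 h of chemical treatment, transfected HepG2 reporter cells are lysed for total RNA. Transcript levels come from RT-PCR with labelled primer extension and capillary electrophoresis, analysed bidirectionally versus DMSO.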

The target in assay [16] is Transcription factor Sp1 (Homo sapiens) (UniProt P08047). The experiment in a line: ATG_Sp1_CIS: Attagene CIS-FACTORIAL HepG2 Assay for human Specificity Protein 1 (Sp1) (AID 2282961). The note with it: HepG2 Sp1 cis-reporter transcription, actives raise or lower the signal. The essentials:
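Sp1-driven reporter mRNA, read as capillary electrophoresis fluorescence after RT-PCR, in transiently transfected HepG2 cells dosed for 24 h; signal change in either direction relative to DMSO.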

Assay [17] is described as follows: ATG_SREBP_CIS: Attagene CIS-FACTORIAL HepG2 Assay for human Sterol Regulatory Element Binding (SREBP) (AID 2282962). The note with it: HepG2 Attagene cis-factorial SREBP reporter, mRNA; actives raise or lower the signal. In a few lines: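 mRNA induction of transfected cis-promoter reporters in HepG2 cells, 24 h post-dose. Detection: RT-PCR with 6-FAM-labelled products, HpaI digest, capillary electrophoresis. DMSO served as negative control and baseline.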

The target in assay [18] is Signal transducer and activator of transcription 3 (Homo sapiens) (UniProt P40763). The assay can be described thus: ATG_STAT3_CIS: Attagene CIS-FACTORIAL HepG2 Assay for human Signal Transducer and Activator of Transcription 3 (STAT3) (AID 2282963). The note with it: HepG2, Attagene cis-factorial STAT3 reporter transcription; actives raise or lower the signal. The essentials: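 Endogenous STAT3-responsive cis-element activity was read in transiently transfected HepG2 cells after 24 h treatment. Reporter transcripts were quantified via RT-PCR and capillary electrophoresis, with DMSO as negative control and bidirectional curve fitting.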
Sequence of Signal transducer and activator of transcription 3 (Homo sapiens) (P40763 whole entry, looked up): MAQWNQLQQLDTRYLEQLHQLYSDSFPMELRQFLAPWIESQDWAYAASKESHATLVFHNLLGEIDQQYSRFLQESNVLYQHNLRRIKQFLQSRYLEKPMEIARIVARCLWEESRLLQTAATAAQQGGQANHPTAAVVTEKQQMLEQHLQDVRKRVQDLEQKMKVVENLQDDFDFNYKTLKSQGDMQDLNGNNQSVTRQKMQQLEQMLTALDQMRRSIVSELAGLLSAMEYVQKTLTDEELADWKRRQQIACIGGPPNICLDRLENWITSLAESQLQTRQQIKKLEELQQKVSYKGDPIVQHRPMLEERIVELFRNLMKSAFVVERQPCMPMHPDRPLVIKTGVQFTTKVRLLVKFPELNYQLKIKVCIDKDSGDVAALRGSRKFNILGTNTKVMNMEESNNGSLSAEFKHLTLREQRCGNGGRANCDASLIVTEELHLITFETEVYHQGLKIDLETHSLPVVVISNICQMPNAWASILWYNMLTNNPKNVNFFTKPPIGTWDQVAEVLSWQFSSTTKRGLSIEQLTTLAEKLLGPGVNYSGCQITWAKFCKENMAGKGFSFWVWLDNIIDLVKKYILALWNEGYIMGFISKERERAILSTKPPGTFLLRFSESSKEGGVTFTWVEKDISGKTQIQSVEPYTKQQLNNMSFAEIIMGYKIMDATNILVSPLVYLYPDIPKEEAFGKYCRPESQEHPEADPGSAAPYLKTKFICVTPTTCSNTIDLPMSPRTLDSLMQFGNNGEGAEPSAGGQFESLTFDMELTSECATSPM

A short description of assay [19]: ATG_TA_CIS: Attagene CIS-FACTORIAL HepG2 Assay for human TA Basal Promoter (AID 2282964). Particulars: HepG2 Attagene CIS-factorial TA basal promoter reporter; actives raise or lower the signal. In a few lines: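 Multiplexed mRNA reporter assay, HepG2, 24 h. Reporter cDNA amplified, 6-FAM primer-extended, HpaI-cut, CE-sized; DMSO = negative control and baseline.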

Assay [20] can be described thus: ATG_PBREM_CIS: Attagene CIS-FACTORIAL HepG2 Assay for human Phenobarbital-responsive Enhancer Module (PBREM) (AID 2282955). Particulars: HepG2 PBREM cis-reporter, Attagene multiplexed transcription; actives raise or lower the signal. In a few lines:
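After a 24 h incubation with test chemical, transfected HepG2 cells yield total RNA; reporter-specific RT-PCR products are fluorescently labelled, HpaI-digested and resolved by capillary electrophoresis against ROX size standards.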

Sequence of Bile acid receptor (Homo sapiens) (Q96RI1 whole entry, looked up, the tested form may be a part): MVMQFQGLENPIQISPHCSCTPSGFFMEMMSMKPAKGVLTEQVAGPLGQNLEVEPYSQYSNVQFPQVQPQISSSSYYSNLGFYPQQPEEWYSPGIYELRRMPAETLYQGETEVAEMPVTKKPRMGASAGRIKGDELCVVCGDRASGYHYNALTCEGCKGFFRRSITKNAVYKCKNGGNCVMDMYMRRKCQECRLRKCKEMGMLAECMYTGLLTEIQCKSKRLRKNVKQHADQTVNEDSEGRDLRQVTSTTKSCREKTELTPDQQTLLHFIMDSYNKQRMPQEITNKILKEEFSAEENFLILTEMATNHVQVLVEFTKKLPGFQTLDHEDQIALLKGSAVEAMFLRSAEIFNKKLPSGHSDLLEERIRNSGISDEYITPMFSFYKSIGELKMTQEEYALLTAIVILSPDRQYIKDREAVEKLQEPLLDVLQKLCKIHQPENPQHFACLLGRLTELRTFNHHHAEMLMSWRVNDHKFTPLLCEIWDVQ
Sequence of Heat shock factor protein 1 (Homo sapiens) (Q00613 whole entry, looked up): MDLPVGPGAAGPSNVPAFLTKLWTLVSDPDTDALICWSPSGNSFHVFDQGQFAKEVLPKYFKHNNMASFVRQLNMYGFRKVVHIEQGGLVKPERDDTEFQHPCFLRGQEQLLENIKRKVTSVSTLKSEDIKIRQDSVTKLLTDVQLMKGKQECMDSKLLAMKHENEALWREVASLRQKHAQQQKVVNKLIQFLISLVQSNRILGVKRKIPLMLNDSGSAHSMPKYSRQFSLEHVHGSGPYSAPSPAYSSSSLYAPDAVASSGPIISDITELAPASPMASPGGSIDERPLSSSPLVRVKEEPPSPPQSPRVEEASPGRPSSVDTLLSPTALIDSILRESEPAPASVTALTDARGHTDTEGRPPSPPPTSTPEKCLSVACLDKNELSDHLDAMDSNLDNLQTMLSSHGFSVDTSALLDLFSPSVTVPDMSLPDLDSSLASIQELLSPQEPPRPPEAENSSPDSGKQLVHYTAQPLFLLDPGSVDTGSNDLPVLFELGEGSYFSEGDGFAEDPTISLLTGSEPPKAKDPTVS
Sequence of Transcription factor Sp1 (Homo sapiens) (P08047 whole entry, looked up): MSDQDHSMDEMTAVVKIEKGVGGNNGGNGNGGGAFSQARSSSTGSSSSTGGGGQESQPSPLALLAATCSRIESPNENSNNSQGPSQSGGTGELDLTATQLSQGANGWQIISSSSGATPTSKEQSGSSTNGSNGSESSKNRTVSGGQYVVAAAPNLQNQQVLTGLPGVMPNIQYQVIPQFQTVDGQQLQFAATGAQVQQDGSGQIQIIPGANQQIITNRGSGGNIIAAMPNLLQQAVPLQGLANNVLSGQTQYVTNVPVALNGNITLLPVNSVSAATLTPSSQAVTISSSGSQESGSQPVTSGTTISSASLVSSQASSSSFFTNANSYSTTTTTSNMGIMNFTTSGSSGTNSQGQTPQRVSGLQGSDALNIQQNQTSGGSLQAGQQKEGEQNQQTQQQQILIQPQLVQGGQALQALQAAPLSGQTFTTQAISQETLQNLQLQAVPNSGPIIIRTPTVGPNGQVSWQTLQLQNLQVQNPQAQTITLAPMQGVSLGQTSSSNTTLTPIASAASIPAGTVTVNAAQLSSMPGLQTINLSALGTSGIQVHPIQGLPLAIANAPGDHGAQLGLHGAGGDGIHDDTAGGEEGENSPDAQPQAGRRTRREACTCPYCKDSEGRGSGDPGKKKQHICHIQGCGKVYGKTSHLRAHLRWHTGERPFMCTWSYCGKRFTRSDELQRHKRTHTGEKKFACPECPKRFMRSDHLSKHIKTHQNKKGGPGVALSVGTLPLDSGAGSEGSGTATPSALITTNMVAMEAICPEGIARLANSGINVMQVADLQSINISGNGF
Sequence of Hypoxia-inducible factor 1-alpha (Homo sapiens) (Q16665 whole entry, looked up): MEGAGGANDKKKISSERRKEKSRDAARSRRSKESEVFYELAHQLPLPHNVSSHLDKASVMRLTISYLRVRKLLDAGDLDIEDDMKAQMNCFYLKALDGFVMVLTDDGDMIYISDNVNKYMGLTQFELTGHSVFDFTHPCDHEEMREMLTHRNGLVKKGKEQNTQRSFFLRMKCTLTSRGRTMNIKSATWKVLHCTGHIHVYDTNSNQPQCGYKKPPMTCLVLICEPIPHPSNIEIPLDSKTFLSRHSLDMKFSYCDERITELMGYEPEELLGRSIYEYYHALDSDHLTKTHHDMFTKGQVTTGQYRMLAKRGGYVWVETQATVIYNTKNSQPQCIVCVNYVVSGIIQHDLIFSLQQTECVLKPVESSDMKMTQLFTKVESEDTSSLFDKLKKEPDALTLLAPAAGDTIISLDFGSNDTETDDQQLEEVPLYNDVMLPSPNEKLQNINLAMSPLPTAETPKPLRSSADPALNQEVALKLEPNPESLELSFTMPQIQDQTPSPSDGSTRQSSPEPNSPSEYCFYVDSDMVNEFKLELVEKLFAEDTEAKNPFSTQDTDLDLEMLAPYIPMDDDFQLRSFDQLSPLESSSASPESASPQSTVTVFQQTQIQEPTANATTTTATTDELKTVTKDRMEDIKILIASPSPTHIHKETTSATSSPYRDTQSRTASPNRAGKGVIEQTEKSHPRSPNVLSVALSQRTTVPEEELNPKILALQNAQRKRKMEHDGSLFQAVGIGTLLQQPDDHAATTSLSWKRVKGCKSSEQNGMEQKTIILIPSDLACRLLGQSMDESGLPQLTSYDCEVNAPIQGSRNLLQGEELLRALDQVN
Sequence of Hepatocyte nuclear factor 6 (Homo sapiens) (Q9UBC0 whole entry, looked up): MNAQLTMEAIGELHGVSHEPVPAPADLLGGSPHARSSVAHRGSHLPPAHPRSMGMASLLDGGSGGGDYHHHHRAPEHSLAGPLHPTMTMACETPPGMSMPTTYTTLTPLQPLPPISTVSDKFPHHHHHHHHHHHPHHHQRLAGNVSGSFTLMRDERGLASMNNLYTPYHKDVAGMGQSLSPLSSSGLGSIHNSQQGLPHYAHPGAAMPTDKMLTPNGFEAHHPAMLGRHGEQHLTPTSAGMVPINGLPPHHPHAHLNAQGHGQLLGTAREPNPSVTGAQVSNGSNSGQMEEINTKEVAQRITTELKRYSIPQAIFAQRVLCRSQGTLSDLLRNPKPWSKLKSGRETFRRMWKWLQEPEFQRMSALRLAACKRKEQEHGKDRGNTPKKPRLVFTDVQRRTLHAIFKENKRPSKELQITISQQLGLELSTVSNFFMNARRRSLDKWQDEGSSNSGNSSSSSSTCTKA

Take `Brc1nc2ccccc2s1`: the compound was classed as inactive in assay [1], in assay [2], in assay [3], in [4], in assay [5] and in assay [6]. The compound was called inactive in [8], in assay [10], in assay [11], in assay [12], in [14] and in assay [15]. Besides, the outcome in [16], in assay [17], in assay [18] and in [19] was inactive. The AC50 – broadly, the midpoint of the concentration-response curve, whichever way the signal moves – in [7] was 125 µM (active); in assay [9], 89.7 µM (active); in [13], 18.1 µM (active).

As to `CCN(CC)c1ccc(N=Nc2ccccc2)cc1`, the result in assay [1], in assay [2], in assay [3], in assay [4], in [5] and in [6] was inactive. The compound was called inactive in [7], in assay [8], in [11], in [15], in assay [16] and in [17]. Besides, the compound was classed as inactive in [19]. Also, the AC50 in [9] is 144 µM (active); in assay [10] it was 7.22 µM (active); in [20], 8.89 µM (active); in assay [12], 3.99 µM (active); in assay [13] it was 4.8 µM (active); in assay [14] it was 8.12 µM (active).

Take `O=C1c2c(O)ccc(Nc3ccc(CCO)cc3)c2C(=O)c2c([N+](=O)[O-])ccc(O)c21`: the compound was called inactive in assay [1], in assay [2], in assay [3], in [4], in assay [5] and in assay [6]. The compound was called inactive in assay [7], in [8], in assay [9], in assay [10], in assay [11] and in assay [15]. The compound was called inactive in [16], in assay [17], in assay [18] and in assay [19]. Moreover, the AC50 in assay [12] was 6.06 µM (active); in assay [13], 24.1 µM (active); in assay [14], 4.01 µM (active).

Consider `CCOCOCC`, for which the outcome in [1], in assay [2], in assay [3], in assay [4], in assay [5] and in [6] was inactive. Also, the compound was classed as inactive in assay [7], in [8], in assay [9], in [10], in [20] and in [12]. Moreover, the compound was classed as inactive in assay [13], in [14], in assay [15], in assay [16], in [17] and in assay [18]. Moreover, the compound was called inactive in [19].
